Reference: the supplement of paper PMC6763611

Test system: Plasmodium falciparum NF54
Test: growth inhibition relative to untreated control; higher = more inhibition
Conditions: 72 h
How it was run: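 Growth inhibition was measured by SYBR Green fluorescence, normalised to untreated wells and corrected for background from uninfected erythrocytes. The parasites were P. falciparum NF54 ring stages (1% hematocrit, 1% parasitemia) exposed to single 5 μM or 1 μM doses of test compounds for 72 h at 37 °C, in either minimal RPMI or minimal RPMI containing 2.2 μM folate, 7.3 μM pABA, 7.3 μM pHBA, 111 μM tyrosine, 90 μM phenylalanine and tryptophan.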

[1] = 1 µM, MM + chorismate end-products (CM screening medium)
[2] = 5 µM, MM + chorismate end-products (CM screening medium)

Compound | growth inhibition [1] | growth inhibition (1 µM, minimal medium (MM)) | growth inhibition [2] | growth inhibition (5 µM, minimal medium (MM))
c1ccc(Oc2ccc(-c3cc(C4CCOCC4)[nH]n3)cc2)cc1 | 1.03% | < 0% | < 0% | < 0%
Nc1ncnc2c1ncn2C[C@@H](O)[C@@H](O)C(=O)O | 44.8% | 43% | 48.6% | < 0%
O=C(Nc1c(O)cccc1-c1nc2c(C(=O)O)cccc2o1)c1cc(-c2ccccc2)on1 | > 100% | < 0% | < 0% | < 0%
CCC(Sc1nc2ccccc2o1)C(=O)Nc1nnc(C)s1 (configuration not stated) | 13.2% | 0.545% | < 0% | 0.009%
NC(CC(=O)c1ccc(Cl)cc1Cl)C(Cl)(Cl)Cl (configuration not stated) | < 0% | 11.5% | 18.3% | 23%
CCCc1ccc(S(=O)(=O)Nc2ccc(CN3CCN(CC4CC4)CC3)cc2)cc1 | 7.84% | 4.1% | 66.4% | 86.7%
Cc1ccc(S(=O)(=O)Nc2ccc(CN3CCN(C(=O)c4cccc(C#N)c4)CC3)cc2)cc1 | 5.22% | 5.35% | 42.7% | < 0%
Cc1noc(C)c1C(=O)N1CCCC(c2[nH]c3c(C)cccc3c2-c2ccncc2)C1 (configuration not stated) | 97.7% | 95.3% | 92.6% | 92.4%
Cc1cc2ccccc2n1CC(=O)N1CC(C(=O)N2CCCCC2)Oc2ccccc21 (configuration not stated) | 97.2% | 95.9% | 96.1% | 98%
CN1CCN(CCCOc2ncc(Nc3ncc(-c4ccc(C(F)(F)F)c(F)c4)nc3C(N)=O)cn2)CC1 | > 100% | > 100% | > 100% | 93.3%
Cc1ccc2[nH]c(C3CCCNC3)c(-c3ccncc3)c2c1 (configuration not stated) | 97.7% | 97.5% | > 100% | 97.4%
CS(=O)(=O)c1ccccc1C(=O)N(Cc1ccccc1)c1ccccc1 | 35.9% | 7.57% | < 0% | < 0%
COc1ccc(-c2onc(C(F)(F)F)c2-c2ccc(Cl)cc2)c(O)c1 | 94% | 94.8% | 98.9% | 97.5%
Cc1nc2ccccn2c1C(=O)NCc1ccc(Cl)cc1 | 1.31% | < 0% | 31% | 10.3%
Cc1ccc2nc(Cl)c(CNCc3cccs3)cc2c1 | 49.9% | 31.9% | < 0% | < 0%
Nc1ncnc2c1ncn2[C@@H]1O[C@H](COS(=O)(=O)NC(=O)c2ccccc2O)[C@@H](O)[C@H]1O | 32.6% | < 0% | < 0% | < 0%
CCOc1ccccc1NC(C)C(=O)Nc1cc(C(F)(F)F)ccc1N1CCOCC1 (configuration not stated) | 76% | 64.5% | 91.6% | 96.1%

Compound | growth inhibition [1] | growth inhibition (1 µM, minimal medium (MM)) | growth inhibition [2] | growth inhibition (5 µM, minimal medium (MM))
O=S(=O)(c1ccc(Cl)cc1)N1CCN(C(=S)NCc2ccco2)CC1 | 97.7% | 93.6% | 94.3% | 92.6%
CC(=O)Oc1ccccc1C(=O)Nc1ncc([N+](=O)[O-])s1 | < 0% | 4.44% | 12% | < 0%
c1ccc(-c2nc(NC3CCCCC3)cc(C3CC3)n2)nc1 | 80.6% | 56.8% | 94.6% | 93.6%
CC(=O)Nc1ccc(-c2noc(CC3CCCN(Cc4cccc(F)c4C)C3)n2)cc1 (configuration not stated) | 25.8% | < 0% | 93.6% | 82%
Cc1cc(C)n2nc(C(=O)Nc3cc(C(F)(F)F)ccc3N3CCOCC3)nc2n1 | 82.6% | 77.1% | 75.9% | 68.5%
COc1ccc(-c2nn(C(C)C)c3ncnc(N)c23)cc1OC | 86.7% | 81.7% | 97.3% | 90.9%
Cn1ccnc1CNCCS(=O)(=O)c1cccc(Nc2ccc(-c3cccc(F)c3)cn2)c1 | < 0% | < 0% | 26.9% | 3.75%
CC(C)(C)n1nc(-c2ccccc2)c2c(N)ncnc21 | 20.8% | 20.3% | 38.5% | < 0%
COc1ccc(OC)c(NCc2ccc3nc(N)nc(N)c3c2Cl)c1 | 99.9% | > 100% | 96.1% | 94.2%
O=C(Nc1nnc(-c2ccc(Cl)s2)o1)c1ccc(Cl)s1 | 34.8% | 22.8% | < 0% | < 0%
Cc1cc(Cl)c(S(=O)(=O)N2CCCC2)cc1OCC(=O)NC1CCCCC1 | 71.3% | 100% | 82.3% | 59.9%
Clc1ccc(Cl)c(CO[C@H]2CCCC[C@@H]2n2ccnc2)c1 | < 0% | < 0% | 67.1% | 9.72%
COc1cc(OC)cc(C(=O)NCC2Cc3cc(Cl)cc(-c4ccncc4)c3O2)c1 (configuration not stated) | 91.9% | > 100% | 93% | 91.9%
CC(=O)N1CCc2cc3nc(C)cc(C)c3cc21 | 13.3% | < 0% | 38.1% | < 0%
COC(=O)c1ccc(F)cc1NS(=O)(=O)c1cccc(-c2cnn(Cc3ccccc3)c2)c1 | 33.2% | 37.7% | 9.57% | < 0%
COc1ccc(-c2cnc3ccc(NCc4ccc(S(N)(=O)=O)cc4)nn23)cn1 | 73.3% | 77.2% | 95.9% | 92.1%
